Measurements taken from the supplement of paper PMC10849652.
Targets with a hit are over-represented here; the source holds about 8,800 in all. About 0.5% of all pairs of compound and target were hits. Values without a mark were called inactive.

Experiments:
Assay in all cases: log2 fold change, soluble protein after heating vs DMSO (PISA); higher = thermal stabilisation; K562 lysate, 10 uM; active = over 0.2 and 3.5 SD of the protein, either way, in both replicates (recomputed)
vemurafenib = compound: CCCS(=O)(=O)Nc1ccc(F)c(C(=O)c2c[nH]c3ncc(-c4ccc(Cl)cc4)cc23)c1F [vemurafenib]
In short: (§1)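 To prepare the extract, K562 pellets were dounce-homogenised in PBS pH 7.4 with 1 mM MgCl2, giving crude material at 1 mg/mL protein. This was treated with 10 μM compound for 30 min, then heated in aliquots for 3 min over 48°C-58°C before pooling and addition of NP-40 to 0.5% at 4°C. Centrifugation at 21,000xg for 90 min left soluble protein in the supernatant, which TMTpro 16plex LC-MS/MS quantified with equalised channel sums. Results are log-two fold changes in thermal stability compared with solvent controls, from duplicates.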

[1] = compound: CCCS(=O)(=O)Nc1ccc(F)c(C(=O)c2c[nH]c3ncc(Cl)cc23)c1F
In short: as §1

[2] = compound: CC[C@@H]1C(=O)N(C)c2cnc(Nc3ccc(C(=O)NC4CCN(C)CC4)cc3OC)nc2N1C1CCCC1
In short: as §1

volasertib = compound: CC[C@@H]1C(=O)N(C)c2cnc(Nc3ccc(C(=O)N[C@H]4CC[C@H](N5CCN(CC6CC6)CC5)CC4)cc3OC)nc2N1C(C)C [volasertib]
In short: as §1

[3] = compound: CCn1cc(-c2ccnc3[nH]c(-c4cccc(CN(C)C)c4)cc23)c(-c2ccc(NC(=O)N(C)C)cc2)n1
In short: as §1

[4] = compound: CN1CCC(CNc2ccc3ncc(-c4cccc(OC(F)(F)F)c4)n3n2)CC1
In short: as §1

saracatinib = compound: CN1CCN(CCOc2cc(OC3CCOCC3)c3c(Nc4c(Cl)ccc5c4OCO5)ncnc3c2)CC1 [saracatinib]
In short: as §1

sotrastaurin = compound: CN1CCN(c2nc(C3=C(c4c[nH]c5ccccc45)C(=O)NC3=O)c3ccccc3n2)CC1 [sotrastaurin]
In short: as §1

barasertib = compound: CCN(CCCOc1ccc2c(Nc3cc(CC(=O)Nc4cccc(F)c4)[nH]n3)ncnc2c1)CCOP(=O)(O)O [barasertib]
In short: as §1

[5] = compound: CCn1c(C(=O)N(C2CC2)C2CC2)cc2c3c(ncn3C)c(Nc3cc(C)n(C)n3)nc21
In short: as §1

Chain of UniProt Q6P1S2 (Q6P1S2 whole entry, looked up): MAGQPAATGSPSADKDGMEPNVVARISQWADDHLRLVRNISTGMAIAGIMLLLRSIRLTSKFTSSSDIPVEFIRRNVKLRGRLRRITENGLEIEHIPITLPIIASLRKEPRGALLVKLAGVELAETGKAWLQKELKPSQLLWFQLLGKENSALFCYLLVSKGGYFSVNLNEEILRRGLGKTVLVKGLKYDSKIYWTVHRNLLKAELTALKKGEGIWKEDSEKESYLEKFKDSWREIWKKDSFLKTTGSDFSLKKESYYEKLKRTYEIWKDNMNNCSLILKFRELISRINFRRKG
Chain of UniProt O75808 (O75808 whole entry, looked up): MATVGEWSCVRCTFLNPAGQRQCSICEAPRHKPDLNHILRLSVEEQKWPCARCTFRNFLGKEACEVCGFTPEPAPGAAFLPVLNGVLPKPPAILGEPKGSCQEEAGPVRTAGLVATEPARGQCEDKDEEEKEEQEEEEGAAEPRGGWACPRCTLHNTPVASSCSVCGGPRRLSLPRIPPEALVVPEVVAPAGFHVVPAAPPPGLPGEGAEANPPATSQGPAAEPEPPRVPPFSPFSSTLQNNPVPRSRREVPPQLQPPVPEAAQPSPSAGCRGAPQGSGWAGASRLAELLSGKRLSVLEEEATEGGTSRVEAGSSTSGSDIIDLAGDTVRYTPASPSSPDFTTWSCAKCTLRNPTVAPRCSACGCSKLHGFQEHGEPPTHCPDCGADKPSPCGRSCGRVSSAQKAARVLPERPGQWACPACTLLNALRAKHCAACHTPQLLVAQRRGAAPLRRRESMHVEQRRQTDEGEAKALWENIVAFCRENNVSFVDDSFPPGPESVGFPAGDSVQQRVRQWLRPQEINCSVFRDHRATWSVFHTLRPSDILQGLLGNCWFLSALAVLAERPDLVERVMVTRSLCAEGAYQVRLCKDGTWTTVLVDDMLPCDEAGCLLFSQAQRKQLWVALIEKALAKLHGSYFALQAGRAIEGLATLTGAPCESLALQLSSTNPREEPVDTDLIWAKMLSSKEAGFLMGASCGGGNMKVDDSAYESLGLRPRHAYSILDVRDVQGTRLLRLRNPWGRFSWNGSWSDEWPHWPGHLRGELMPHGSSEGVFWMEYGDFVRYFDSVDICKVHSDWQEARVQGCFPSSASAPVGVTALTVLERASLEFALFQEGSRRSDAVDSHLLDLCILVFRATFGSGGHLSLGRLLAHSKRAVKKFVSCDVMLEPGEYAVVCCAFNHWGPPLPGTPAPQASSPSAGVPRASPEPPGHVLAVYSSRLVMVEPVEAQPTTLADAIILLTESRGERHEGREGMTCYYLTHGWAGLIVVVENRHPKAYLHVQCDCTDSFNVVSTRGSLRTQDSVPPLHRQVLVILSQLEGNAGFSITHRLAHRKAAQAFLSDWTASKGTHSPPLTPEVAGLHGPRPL
Chain of UniProt Q3L8U1 (Q3L8U1 whole entry, looked up): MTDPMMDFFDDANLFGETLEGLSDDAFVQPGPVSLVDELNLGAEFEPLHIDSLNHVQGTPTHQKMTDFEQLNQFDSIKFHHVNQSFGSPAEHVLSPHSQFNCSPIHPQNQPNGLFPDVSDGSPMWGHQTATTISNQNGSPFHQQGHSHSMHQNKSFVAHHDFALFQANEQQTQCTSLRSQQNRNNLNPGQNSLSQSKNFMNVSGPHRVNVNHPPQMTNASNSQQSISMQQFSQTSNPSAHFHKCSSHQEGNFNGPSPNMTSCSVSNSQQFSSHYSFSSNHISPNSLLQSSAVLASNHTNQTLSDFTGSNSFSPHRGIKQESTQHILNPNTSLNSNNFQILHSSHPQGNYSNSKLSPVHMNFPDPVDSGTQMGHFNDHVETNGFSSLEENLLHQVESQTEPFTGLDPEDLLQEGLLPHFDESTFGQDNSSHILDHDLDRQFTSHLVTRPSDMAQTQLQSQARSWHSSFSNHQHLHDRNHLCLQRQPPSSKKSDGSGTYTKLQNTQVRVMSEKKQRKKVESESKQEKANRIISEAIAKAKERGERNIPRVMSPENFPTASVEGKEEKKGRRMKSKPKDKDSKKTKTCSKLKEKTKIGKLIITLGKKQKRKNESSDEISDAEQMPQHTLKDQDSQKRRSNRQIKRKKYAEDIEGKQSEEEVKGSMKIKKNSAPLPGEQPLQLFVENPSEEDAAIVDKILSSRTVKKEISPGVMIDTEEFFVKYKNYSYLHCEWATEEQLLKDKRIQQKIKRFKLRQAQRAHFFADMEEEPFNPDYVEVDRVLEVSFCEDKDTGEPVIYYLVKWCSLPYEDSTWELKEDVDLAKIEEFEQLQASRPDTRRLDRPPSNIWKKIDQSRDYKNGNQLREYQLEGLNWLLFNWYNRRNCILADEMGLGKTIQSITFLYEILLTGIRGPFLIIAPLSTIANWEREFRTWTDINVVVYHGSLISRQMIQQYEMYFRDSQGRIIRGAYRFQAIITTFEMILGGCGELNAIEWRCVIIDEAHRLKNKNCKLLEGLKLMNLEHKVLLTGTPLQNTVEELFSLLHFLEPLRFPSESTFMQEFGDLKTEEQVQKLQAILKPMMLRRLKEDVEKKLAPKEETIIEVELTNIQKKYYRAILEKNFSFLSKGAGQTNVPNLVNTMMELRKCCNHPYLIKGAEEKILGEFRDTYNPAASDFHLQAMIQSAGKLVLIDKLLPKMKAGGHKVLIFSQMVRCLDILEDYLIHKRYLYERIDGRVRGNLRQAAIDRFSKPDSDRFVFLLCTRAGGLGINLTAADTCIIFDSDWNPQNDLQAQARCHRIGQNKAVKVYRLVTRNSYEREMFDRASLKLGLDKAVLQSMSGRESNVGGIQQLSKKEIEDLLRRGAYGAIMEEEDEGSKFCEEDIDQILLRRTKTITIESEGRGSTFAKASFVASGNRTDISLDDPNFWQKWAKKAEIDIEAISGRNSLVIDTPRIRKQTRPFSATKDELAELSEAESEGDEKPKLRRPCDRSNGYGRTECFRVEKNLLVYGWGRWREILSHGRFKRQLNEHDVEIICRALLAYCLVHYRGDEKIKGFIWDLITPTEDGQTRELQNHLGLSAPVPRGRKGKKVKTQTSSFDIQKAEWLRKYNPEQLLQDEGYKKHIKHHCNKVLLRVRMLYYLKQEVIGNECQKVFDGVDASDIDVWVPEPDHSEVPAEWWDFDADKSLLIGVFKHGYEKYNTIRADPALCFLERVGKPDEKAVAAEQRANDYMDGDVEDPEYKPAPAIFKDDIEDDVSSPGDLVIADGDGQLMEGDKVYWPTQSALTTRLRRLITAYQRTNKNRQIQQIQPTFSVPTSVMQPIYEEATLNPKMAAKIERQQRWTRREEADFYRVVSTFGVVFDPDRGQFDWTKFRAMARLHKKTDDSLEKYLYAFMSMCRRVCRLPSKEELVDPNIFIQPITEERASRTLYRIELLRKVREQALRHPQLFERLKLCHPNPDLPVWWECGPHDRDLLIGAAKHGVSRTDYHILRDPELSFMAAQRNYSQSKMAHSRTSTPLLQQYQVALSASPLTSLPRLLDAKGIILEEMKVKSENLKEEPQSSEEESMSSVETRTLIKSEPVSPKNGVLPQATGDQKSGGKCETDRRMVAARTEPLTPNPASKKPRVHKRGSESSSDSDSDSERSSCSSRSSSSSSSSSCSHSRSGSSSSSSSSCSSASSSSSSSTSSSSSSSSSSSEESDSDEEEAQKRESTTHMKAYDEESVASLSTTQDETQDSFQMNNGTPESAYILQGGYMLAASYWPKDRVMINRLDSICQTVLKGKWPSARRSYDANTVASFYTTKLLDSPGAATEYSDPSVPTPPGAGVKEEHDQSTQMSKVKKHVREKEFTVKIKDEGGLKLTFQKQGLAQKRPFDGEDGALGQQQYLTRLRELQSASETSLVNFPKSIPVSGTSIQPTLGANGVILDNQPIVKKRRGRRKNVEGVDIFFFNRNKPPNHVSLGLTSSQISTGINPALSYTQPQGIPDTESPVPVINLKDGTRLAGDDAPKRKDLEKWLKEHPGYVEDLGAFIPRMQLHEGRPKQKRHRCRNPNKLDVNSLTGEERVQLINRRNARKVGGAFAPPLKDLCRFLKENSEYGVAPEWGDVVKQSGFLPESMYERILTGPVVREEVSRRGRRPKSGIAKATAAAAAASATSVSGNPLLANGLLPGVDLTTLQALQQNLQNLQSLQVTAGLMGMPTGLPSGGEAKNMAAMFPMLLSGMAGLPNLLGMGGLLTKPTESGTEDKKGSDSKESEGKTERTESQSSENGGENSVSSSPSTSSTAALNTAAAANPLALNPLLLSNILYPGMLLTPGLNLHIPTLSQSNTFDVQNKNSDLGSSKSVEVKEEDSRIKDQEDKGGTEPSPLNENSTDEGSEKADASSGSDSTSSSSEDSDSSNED
Chain of UniProt Q96LT7 (Q96LT7 whole entry, looked up): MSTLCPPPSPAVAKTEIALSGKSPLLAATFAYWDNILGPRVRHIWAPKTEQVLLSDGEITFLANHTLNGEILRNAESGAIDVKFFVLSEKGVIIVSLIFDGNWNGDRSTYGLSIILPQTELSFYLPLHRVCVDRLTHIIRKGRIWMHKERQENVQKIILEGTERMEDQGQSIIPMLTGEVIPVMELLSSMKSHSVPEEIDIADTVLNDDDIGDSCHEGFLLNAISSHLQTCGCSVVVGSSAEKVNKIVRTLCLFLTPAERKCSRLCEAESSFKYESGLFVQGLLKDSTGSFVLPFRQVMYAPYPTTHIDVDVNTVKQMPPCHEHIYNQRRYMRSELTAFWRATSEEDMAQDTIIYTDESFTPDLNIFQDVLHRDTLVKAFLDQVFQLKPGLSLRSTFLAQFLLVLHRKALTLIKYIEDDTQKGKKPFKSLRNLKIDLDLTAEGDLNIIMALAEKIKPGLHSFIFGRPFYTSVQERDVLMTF
Chain of UniProt Q7Z4R8 (Q7Z4R8 whole entry, looked up): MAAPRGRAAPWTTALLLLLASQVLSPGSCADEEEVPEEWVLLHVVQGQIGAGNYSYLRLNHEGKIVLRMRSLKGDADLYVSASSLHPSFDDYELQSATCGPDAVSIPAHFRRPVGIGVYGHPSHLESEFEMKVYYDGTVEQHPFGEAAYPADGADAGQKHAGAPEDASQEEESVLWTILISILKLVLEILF

Row | Target | log2 fold change (vemurafenib) | log2 fold change [1] | log2 fold change [2] | log2 fold change (volasertib) | log2 fold change [3] | log2 fold change [4] | log2 fold change (saracatinib) | log2 fold change (sotrastaurin) | log2 fold change (barasertib) | log2 fold change [5]
1 | CDKL5 (UniProt O76039) | -0.131 | 0.041 | -0.149 | -0.035 | -0.091 | 0.088 | -0.122 | 0.048 |  | 
2 | CDK5RAP1 (UniProt Q96SZ6) | -0.03 |  | 0.059 |  | 0.023 | 0.026 | 0.026 | -0.037 | 0.025 | 0.035
3 | BNIP1 (UniProt Q12981) | 0.024 | 0 | -0.032 | -0.054 | 0.287 (active) | -0.204 | 0.032 | 0.006 | 0.057 | -0.013
4 | CAPN15 (UniProt O75808) | 0.04 | -0.046 | -0.007 | 0.027 | 0.037 | 0.016 | 0.032 | -0.091 | 0.077 | 0.013
5 | C3orf33 (UniProt Q6P1S2) | 0.295 | -0.043 |  | 0.063 | -0.823 (active) | 0.216 | 0.045 | 0.047 | -0.04 | -0.056
6 | CEP128 (UniProt Q6ZU80) | -0.025 |  | -0.132 |  | -1.27 (active) | 0.369 | 0.07 |  | 0.124 | 0.375
7 | CASP7 isoform 3 (UniProt P55210) |  | -0.117 | -0.148 | -0.049 |  |  | 0.056 | -0.091 | 0.059 | -0.119
8 | CARHSP1 (UniProt H3BNU9) |  | 0.032 |  | -0.161 | 0.16 | -0.522 |  |  | 0.246 | 
9 | BRAF, A0A2R8Y8E0 | 1.34 |  | -0.287 |  |  |  |  |  |  | 
10 | BUD13 (UniProt Q9BRD0) |  |  | -0.07 |  | 0.076 | -0.064 | 0.096 | 0.025 | 0.092 | -0.037
11 | BICRA (UniProt Q9NZM4) |  | 0.055 |  | 0.036 | -0.133 | -0.048 | 0.02 | 0 | 0.165 | -0.233
12 | C3AR1 (UniProt Q16581) |  |  |  |  | -0.664 (active) | -0.286 |  | -0.004 | -0.172 | 
13 | AVEN (UniProt Q9NQS1) | 0.177 |  | 0.117 |  | -0.651 (active) | 0.167 | 0 | -0.007 | -0.091 | -0.025
14 | C6orf120 (UniProt Q7Z4R8) |  | -0.127 |  | 0.051 | -0.005 | 0.049 | 0.004 |  | 0.096 | 
15 | CEP57L1 (UniProt Q8IYX8) |  |  | 0.227 |  | -0.028 | -0.066 | -0.065 | -0.007 | -0.06 | 0.044
16 | C9orf72 (UniProt Q96LT7) |  | -0.03 | 0.034 | 0.088 | -0.065 | -0.015 | 0.082 | 0.011 | -0.091 | 0.022
17 | CEP152 (UniProt O94986) | 0.031 |  | 0.25 |  | -0.009 | 0.272 | 0.051 | -0.039 | 0.106 | 0.008
18 | BCORL1 isoform 3 (UniProt Q5H9F3) | 0.123 |  | -0.033 |  | -0.546 | 0.344 | -0.082 | -0.099 |  | -0.018
19 | CHD9 (UniProt Q3L8U1) | -0.028 |  |  |  | 1.88 (active) | -0.122 | 0.114 | 0.17 |  | -0.139
20 | CHD4, A0A2R8Y521 |  | -0.315 | -0.053 | 0.103 |  |  | 0.149 |  |  | -0.342
